DRD3 agonist = qHTS of D3 Dopamine Receptor Agonist: qHTS; AID 652048, 2013; 410,000 tested, 0.58% active; max activation, %; D3R DiscoveRx beta-arrestin cells, luminescence, 90 min; in the data active means max activation above about 30%; further: 0% is about no effect
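Agonist-mode cell screen: cells plated at 1500/well and incubated overnight at 37 °C, then exposed to library compounds for 90 min at 37 °C. Detection reagent was added for 30–60 min at room temperature, and luminescence was read.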
DRD3 antagonist = qHTS of D3 Dopamine Receptor Antagonist: qHTS | D(3) dopamine receptor (Homo sapiens), P35462 | AID 652054, 2013 | max response, negative = inhibition, % | 360,000 tested, 2.5% active | D3R cells, DiscoveRx beta-arrestin luminescence, antagonist mode; hits give low values; in the data active means max response below about -50%; inconclusive means no clear call, values can overlap the other calls; further: on the % scale 0 is the no-effect control and ±100 the full control effect
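Cells expressing the human receptor were seeded at 1500 cells/well, incubated overnight at 37 degrees C in 5% CO2, then exposed to library compounds with dopamine controls for 90 minutes at 37 degrees C before luminescent detection.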
D1 potentiator = Potentiators of Human D1 Dopamine Receptor: qHTS; HEK293 TREx D1 cells, calcium flux, dopamine EC20 potentiation; potentiation, % at 10 µM; 360,000 tested, 0.036% active; AID 504651, 2011; in the data active means potentiation above about 30%; further: 0% is about no effect
Target sequence (P21728 whole entry, looked up): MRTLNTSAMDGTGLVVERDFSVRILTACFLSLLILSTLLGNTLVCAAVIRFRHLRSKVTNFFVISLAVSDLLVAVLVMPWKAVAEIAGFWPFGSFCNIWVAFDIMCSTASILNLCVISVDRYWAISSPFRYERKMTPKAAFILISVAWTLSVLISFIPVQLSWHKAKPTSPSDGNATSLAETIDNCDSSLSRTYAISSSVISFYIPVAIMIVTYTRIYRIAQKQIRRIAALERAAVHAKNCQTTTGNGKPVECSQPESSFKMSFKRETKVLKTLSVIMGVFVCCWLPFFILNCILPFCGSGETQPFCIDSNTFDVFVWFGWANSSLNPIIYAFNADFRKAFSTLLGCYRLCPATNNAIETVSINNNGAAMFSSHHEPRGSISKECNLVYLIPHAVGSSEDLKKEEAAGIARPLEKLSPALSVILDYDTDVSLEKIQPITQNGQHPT
D1 antagonist = Antagonist of Human D 1 Dopamine Receptor: qHTS | D(1A) dopamine receptor (Homo sapiens), P21728 | 360,000 tested, 3.2% active | activity change, negative = inhibition, % at 10 µM | AID 504652, 2011 | HEK293 TREx D1 cells, calcium flux, dopamine EC80; hits give low values; in the data active means activity change below about -30%; further: on the % scale 0 is the no-effect control and ±100 the full control effect
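Allosteric or orthosteric antagonism assessed as attenuation of the calcium response to EC80 dopamine, added 180 s after compound, in induced HEK293 Trex D1 cells loaded with no-wash calcium dye.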
D1 ag = Allosteric Agonists of the Human D1 Dopamine Receptor: qHTS; HEK293 T-REx D1 cells, calcium flux, agonist mode; activation, % at 2 µM; 360,000 tested, 1% active; in the data active means activation above about 30%; further: 0% is about no effect
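Agonism was scored from calcium flux recorded over 180 s (1 read/s) after pintool compound addition, following a 10-cycle baseline. Cells were inducible force-coupled HEK293 TREx D1, plated overnight at 30 C and loaded with no-wash calcium dye.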
BCR signal inh = qHTS Assay to Find Inhibitors of Chronic Active B-Cell Receptor Signaling; ABC-DLBCL IkBa-CBG/CBR reporter, luminescence ratio, 4 h; 340,000 tested, 0.05% active; Potency, µM (series often up to 46.1 µM), for the others: top-dose activity change, negative = inhibition, usual class: inhibitors; active means well fitted inhibition curve with a large enough effect in the signal ratio, with a control signal flat, not every such curve was filed as active; inconclusive means small, poorly fitted or top-dose-only effect, or effect the other way, or a change in a side signal; the % refers to the signal ratio;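 further: potency means the concentration at half of the fitted maximal effect; plate controls were basal doxycycline-induced cells for no effect and cells given 10 µM MG132 for full effect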
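Cell line TMD8 (human ABC DLBCL), stably expressing tet-inducible CBG68-IkBa fusion and CBR; IMDM/0.5% FBS; cpd up to 46 uM; dox induction, 4 h, 37C/5% CO2; dual luminescence; green/red ratio; MG132 control.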
The depositor's hits bear a star; ? = inconclusive; nt = not tested or not shown; ! = a repeat was not active. Shown are actives, neighbours in structure and some others; about 6% of the full set was active somewhere.

SMILES | DRD3 agonist | DRD3 antagonist | D1 potentiator | D1 antagonist | D1 ag | BCR signal inh
CC(C)Cn1c(Cc2ccccc2)n[nH]c1=S | -9.7 | 7.0 | -2.2 | -35.2* | 32.7* | ?
O=c1cc(-c2ccccc2)n2c(SCc3ccccc3Cl)nnc2[nH]1 | 4.1 | nt | -1.1 | nt | 0.3 | -2.8%
CCOc1ccc(OCC)c(Nc2nc3ccc(Cl)cc3n3cnnc23)c1 | 1.7 | nt | 0.3 | -36.5* | 0.7 | nt
CCN1/C(=C/C(C)=C/c2sc3ccccc3[n+]2CC)Sc2ccccc21 | -9.1 | -58.9*! | -1.5 | -8.2 | 2.6 | -11.3%
COC(=O)C(C(=O)OC)c1ccccc1NC(=O)OCc1ccccc1 | 0.0 | 9.5 | nt | nt | nt | nt
Cc1ccc(NC(=O)Cn2c(=O)n(CCCCC(=O)NCCc3ccc(Cl)cc3)c(=O)c3ccccc32)cc1 | -7.7 | nt | 1.6 | -45.9* | -0.8 | nt
CCOc1ccc(/C=C2\SC(=S)N(CCC(=O)N(CCO)c3ccccc3)C2=O)cc1 | -3.1 | 16.4 | -2.6 | -30.8* | 9.1 | ?
O=C(Cn1cc(CNC(=O)c2ccccc2)nn1)Nc1cc(C(F)(F)F)ccc1Cl | nt | nt | 1.2 | -2.4 | -0.7 | nt
COc1ccc(CCNC(=O)CSCc2nc(-c3cccc(C)c3)oc2C)cc1OC | 2.0 | nt | -2.8 | -2.4 | 4.6 | nt
Cc1cc(Nc2ccc(F)cc2)n2c(nc3ccccc32)c1C#N | 9.8 | nt | 1.7 | -0.7 | 17.4 | nt
COc1cccc(C(=O)N[C@@H](CCSC)c2nc3ccccc3[nH]2)c1 | -10.9 | 3.0 | 3.9 | 3.9 | 3.0 | ?
CN(C1CCCCC1)S(=O)(=O)c1ccc2c(c1)c(=O)c(C(=O)NCCc1ccccc1)cn2C | 9.5 | nt | 9.7 | -7.4 | 1.9 | nt
COc1ccc(-c2cc(C(=O)OCC(=O)c3c(N)n(C)c(=O)n(C)c3=O)c3ccccc3n2)cc1 | -5.5 | 1.5 | -3.9 | 10.3 | 0.7 | -0.5%
O=C(CCCn1c(=O)c2sccc2n(Cc2ccc(Cl)cc2)c1=O)NCc1ccc2c(c1)OCO2 | -3.0 | nt | -0.9 | 10.2 | 3.4 | nt
Cc1nonc1OCCN1CCN(c2ccccc2[N+](=O)[O-])CC1 | -9.0 | -58.2* | -2.5 | -19.3 | 4.1 | 4.4%
O=C(Nc1cc(Cl)cc(Cl)c1)c1cc(S(=O)(=O)N2CCC3(CC2)OCCO3)ccc1F | 2.8 | nt | 2.8 | -9.2 | 1.8 | -0.2%
Cc1cc(N2CCN(C)CC2)nc2ccc(NC(=O)c3cccnc3Cl)cc12 | -1.1 | 0.0 | 30.1* | 2.2 | 2.2 | -11.1%
O=C(Nc1cccnc1)C1CCN(S(=O)(=O)c2cccs2)CC1 | -1.0 | 1.3 | -6.3 | -32.3* | 0.7 | -4.1%
CN(C)C(=O)c1cccc(-c2cnc3cccnn23)c1 | -1.7 | 3.4 | nt | nt | nt | nt
COCCOC(=O)c1c(C)oc2ccc(OS(C)(=O)=O)cc12 | -3.8 | 12.7 | -0.1 | 6.1 | -0.5 | 6.5%
OC1(c2ccc(F)cc2)CCN(Cc2nnnn2Cc2cccs2)CC1 | -3.6 | -85.8* | -5.4 | -10.3 | 1.5 | 10.9%
O=C(Cc1ccccc1)Nc1cccc(N2CCCC2)c1 | -10.9 | -19.4 | 2.7 | -35.2* | 1.0 | ?
Cn1c(=O)oc2cc(S(=O)(=O)Nc3ccc(O)cc3)ccc21 | 8.9 | 3.8 | -1.1 | -31.3*! | 8.0 | ?
Cc1ccc(-c2nn(-c3cc(Cl)ccc3[N+](=O)[O-])c(=O)c3ccccc23)cc1C | -12.3 | -12.8 | 1.0 | -49.0* | -0.3 | 0.8%
Cc1cnc2c(c1SCC(=O)NCc1ccc(F)cc1)c(=O)n(C)c(=O)n2C | 4.7 | nt | -0.1 | nt | -3.0 | 0.4%
SMILES | DRD3 agonist | DRD3 antagonist | D1 potentiator | D1 antagonist | D1 ag | BCR signal inh
CCNC(=O)C/C(C)=N/NC(=O)C12CC3CC(CC(C3)C1)C2 | -3.8 | 0.0 | -4.3 | -31.9* | 0.5 | 1.6%
Cc1ccccc1-c1nc(CN2CCC(C(=O)NCCc3ccccc3)CC2)c(C)o1 | -7.5 | nt | -4.0 | -6.2 | 22.5 | nt
O=C(Nc1cccc(F)c1)Nc1cnccn1 | -1.0 | -10.3 | -5.7 | -30.8* | 5.6 | 7.6%
COc1ccc(Cl)cc1NC(=O)c1c(NCc2cccnc2)sc2c1CCC(C)C2 (stereo unspecified) | -2.3 | nt | 1.9 | 9.4 | 1.0 | ?
CC(=O)Nc1ccc(NC(=O)C2CC(=O)N(c3ccc(Cl)cc3)C2)cc1 (stereo unspecified) | 0.5 | 1.7 | -2.3 | -1.5 | 2.0 | 0.3%
Cc1nc2ccccn2c1C(=O)N/N=C/c1ccccc1 | 0.1 | -23.1 | 2.4 | -5.1 | 1.3 | 2.0%
N#Cc1cc(C(=O)c2cc(Br)ccc2O)cn(C2CC2)c1=O | -3.4 | -24.4 | -5.9 | 12.7 | 15.2 | -3.3%
CCOC(=O)CC(=O)CSc1nc2ccsc2c(=O)n1Cc1ccccc1 | -5.4 | nt | -2.1 | 7.4 | 1.6 | ?
COc1cc(OC)cc(C(=O)NCC(=O)Nc2ccc(-c3ccccc3)cc2)c1 | -24.1 | -59.5* | -9.2 | -8.9 | 8.8 | ?
CCOc1ccc(CNC(=O)CS(=O)(=O)c2cccc3nsnc23)cc1 | 0.0 | nt | -1.4 | 7.5 | 1.1 | nt
COc1cc(O)oc1C=Nc1ccc(C(=O)O)cc1 | 1.9 | -22.6 | 0.7 | -79.0* | 0.2 | ?
C[C@@H]1C/C=C/C=C/C=C/C=C/[C@H](O[C@@H]2O[C@H](C)[C@@H](O)[C@H](N)[C@@H]2O)C[C@@H]2O[C@](O)(C[C@@H](O)C[C@H]3O[C@@H]3/C=C/C(=O)O1)C[C@H](O)[C@H]2C(=O)O | 6.9 | nt | nt | nt | nt | nt
O=C(CN1CCN(S(=O)(=O)c2ccccc2[N+](=O)[O-])CC1)Nc1ccc(N2CCOCC2)cc1 | 6.3 | 22.9 | -13.1 | -46.0* | 8.8 | -11.4%
CNC[C@H](O)c1cccc(O)c1 | 44.6*! | -14.2 | -5.8 | -72.6* | 0.8 | 3.5%
O=C(O)CCC(=O)Nc1cccc(-c2csc(-c3ccccc3)n2)c1 | 1.8 | -0.1 | -0.8 | -34.2* | 3.3 | ?
CCCn1nc(C(=O)NC2CCCC2)c2ccccc2c1=O | 0.4 | -12.4 | nt | nt | nt | -1.1%
Cc1ccc(Sc2nnc(Cc3ccccc3)c3ccccc23)cc1 | -60.9 | -50.6* | -7.6 | 10.8 | 11.2 | ?
COc1ccc(NC(=O)Nc2cc(C)ccc2OC)cc1 | -1.6 | -5.8 | -6.5 | -32.1* | 1.0 | ?
